Results on 7 compounds are retold here after paper PMC5540273 (PLoS ONE, 2017).
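Note: kd values determined as follow-up on hits from a single-replicate KINOMEscan panel screen.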

The subject of one assay is CLK2.
Turning to `COc1ccc(CSc2nnc(-c3ccc4nccn4c3)o2)cc1C(F)(F)F`, the Kd stood at 0.15 µM. This counts as sub-micromolar. In turn, `Cc1ccc(NC(=O)c2ccc(Cl)cc2)cc1-c1ccc(C(=O)Nc2ccncc2)cc1` [GSK1398467] registered a Kd greater than 10 µM. Still for that read-out and setting: then `COC(=O)c1cccc(NC(=O)NC2CCN(c3ccnc(Nc4ccc(OC)cc4)n3)C2)c1` (stereo not shown) [GSK1379746], with greater than 10 µM; and `CNc1cc(-c2ccc3c(N)n[nH]c3c2)nc(N)n1` [GSK2224810], with 0.41 µM.

For a further assay, the system named is CLK3.
In turn, `Cc1cccc2c(-c3ccncn3)c(-c3ccc(F)cc3)nn12` [GW515532] came in with a Kd greater than 10 µM.

As for `CCCCc1nn2ncccc2c1-c1ccnc(NC2CC2)n1` [GW684374], the Kd is greater than 10 µM. The same measure, in the same setting: in the case of `CC(=O)c1c(C)c2cnc(Nc3ccc(N4CCNCC4)cn3)nc2n(C2CCCC2)c1=O` it was greater than 10 µM.

As usually defined, the Kd is the concentration at which binding is half-saturated.
